# Experimental data from PubChem BioAssay (NCATS).
# Inconclusive results are not listed. Unmarked numbers belong to inactive results. Active and inactive are the calls of the source. The call rests on the fitted dose curve; in most records, active means well fitted curve in the direction sought with a large enough effect; inconclusive means small, poorly fitted or top-dose-only effect, or another doubt; inactive means no such curve, though single readings can be large; an effect the other way counts as inactive or inconclusive.
# What was measured:
# CRL-7250 = normal cell line; test: Cytotoxic Profiling of Annotated Libraries Using Quantitative High-Throughput Screening (AID 1296008); settings: Five cell lines viability, CellTiter-Glo ATP luminescence, 48-72 h; max response: hits give low values; further: nearly all actives have a fitted effect of over 60% in size
# Procedure, shortened: (§1)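 Cells exposed to compounds for 48 or 72 hr at 37 degrees Celsius. Viability read as ATP-coupled luminescence with CellTiter-Glo after 10 min at room temperature.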
# HEK293 = test: as above; settings: Five cell lines viability, CellTiter-Glo ATP luminescence, 48-72 h; max response: hits give low values
# Procedure, shortened: as §1
# Hek293T = test: Primary qHTS to identify gynecologic anti-cancer compounds using libraries of approved drugs and bioactive compounds (AID 1345084); settings: Gynecologic cancer cell panel viability, ATPlite luminescence, 48 h, control line for the selectivity index; series mostly up to 57.5 µM; further: nearly all actives have a fitted effect of over 55% in size
# Procedure, shortened: (§2)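 ATP-based viability (ATPlite), 1,000 cells/well, 16 h pre-incubation, 48 h compound at 37 C, 5% CO2, 15 min RT before read.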
# NIH3T3 = test: Cytotoxic Profiling of Annotated Libraries Using Quantitative High-Throughput Screening (AID 1296008); settings: Five cell lines viability, CellTiter-Glo ATP luminescence, 48-72 h; max response: hits give low values; further: nearly all actives have a fitted effect of over 60% in size
# Procedure, shortened: as §1
# C33A = test: Primary qHTS to identify gynecologic anti-cancer compounds using libraries of approved drugs and bioactive compounds (AID 1345084); settings: Gynecologic cancer cell panel viability, ATPlite luminescence, 48 h; series mostly up to 57.5 µM; further: nearly all actives have a fitted effect of over 55% in size
# Procedure, shortened: as §2
# Es-2 = test: as above; settings: Gynecologic cancer cell panel viability, ATPlite luminescence, 48 h; series mostly up to 57.5 µM
# Procedure, shortened: as §2
# CAOV3 = test: as above; settings: Gynecologic cancer cell panel viability, ATPlite luminescence, 48 h; series mostly up to 57.5 µM
# Procedure, shortened: as §2
# HeLa = test: as above; settings: Gynecologic cancer cell panel viability, ATPlite luminescence, 48 h; series mostly up to 57.5 µM
# Procedure, shortened: as §2
# JEG-3 = test: as above; settings: Gynecologic cancer cell panel viability, ATPlite luminescence, 48 h; series mostly up to 57.5 µM
# Procedure, shortened: as §2
# CASKI = test: as above; settings: Gynecologic cancer cell panel viability, ATPlite luminescence, 48 h; series mostly up to 57.5 µM
# Procedure, shortened: as §2
# OV90 = test: as above; settings: Gynecologic cancer cell panel viability, ATPlite luminescence, 48 h; series mostly up to 57.5 µM
# Procedure, shortened: as §2
# On the % scale 0 is the no-effect control and ±100 the full control effect; potency means the concentration at half of the fitted maximal effect.
smiles,measurement,setting,value
CC(C)=CCCC1(C)/C=C/C(OC(=O)C=C(C)C)C(C)(O)/C=C/C(=O)/C(CO)=C\C1 (stereo not drawn),max response,CRL-7250,-29.1%
same,Potency,HEK293,2.52 µM (active)
same,Potency,Hek293T,8.91 µM (active)
COC1CC(O[C@H]2CC[C@]3(C)C4CC[C@@]5(C)C(=O)[C@]4(CC[C@@H]3C2)CC[C@@H]5C2=CC(=O)OC2)OC(C)C1OC1OC(COC2OC(CO)C(O)C(O)C2O)C(O)C(O)C1O (stereo partly drawn),Potency,CRL-7250,1.55 µM (active)
same,Potency,HEK293,1.23 µM (active)
same,outcome,NIH3T3,inactive
same,Potency,C33A,2.82 µM (active)
same,Potency,Es-2,2.82 µM (active)
Cn1nc(-c2ccc(C(F)(F)F)cc2)nc2c(=O)n(C)c(=O)nc1-2,Potency,CRL-7250,14.6 µM (active)
same,Potency,HEK293,6.51 µM (active)
same,Potency,NIH3T3,1.3 µM (active)
same,Potency,CAOV3,10 µM (active)
same,Potency,Es-2,15.8 µM (active)
same,Potency,HeLa,20 µM (active)
same,Potency,JEG-3,10 µM (active)
C=C(C)C(=O)O[C@H]1[C@H]2C(=C)C(=O)O[C@@H]2C[C@@H](C)[C@@H]2O[C@@H]2C(=O)[C@](C)(O)[C@@H]1OC(=O)C(=C)C,Potency,CRL-7250,7.09 µM (active)
same,Potency,HEK293,2.52 µM (active)
same,Potency,NIH3T3,3.55 µM (active)
same,Potency,C33A,10 µM (active)
same,Potency,CASKI,10 µM (active)
same,Potency,Es-2,7.94 µM (active)
same,Potency,Hek293T,2.82 µM (active)
same,Potency,JEG-3,12.6 µM (active)
COc1cc(C(N)=O)nc(-c2ccccn2)c1O,max response,CRL-7250,-12.9%
same,max response,HEK293,-3.89%
same,max response,NIH3T3,-4.41%
same,Potency,C33A,inactive
same,Potency,Es-2,inactive
same,Potency,HeLa,inactive
same,Potency,Hek293T,inactive
same,Potency,JEG-3,inactive
same,Potency,OV90,inactive
CCC(C)CC(=O)OC1C(=O)C(CO)=CC(O)C1C(C)C (stereo not drawn),Potency,CRL-7250,18.4 µM (active)
same,Potency,HEK293,8.2 µM (active)
same,Potency,C33A,31.6 µM (active)
same,Potency,CAOV3,28.2 µM (active)
same,Potency,CASKI,28.2 µM (active)
CC1CCC/C=C/C(=O)c2c(O)cc(O)cc2CC(=O)O1 (stereo not drawn),Potency,CRL-7250,7.31 µM (active)
same,Potency,HEK293,4.11 µM (active)
same,Potency,NIH3T3,14.6 µM (active)
same,Potency,C33A,11.2 µM (active)
same,Potency,CASKI,inactive
same,Potency,Hek293T,14.1 µM (active)
same,Potency,JEG-3,14.1 µM (active)
Nc1nc(NC2CC2)cc(-c2cccc(Cl)c2Cl)n1,max response,CRL-7250,-27.4%
same,Potency,HEK293,18.4 µM (active)
same,Potency,C33A,inactive
same,Potency,HeLa,20 µM (active)
same,Potency,OV90,inactive
Cc1cc(Nc2nc(-c3ccccc3)nc3ccccc23)n[nH]1,Potency,CRL-7250,5.17 µM (active)
same,Potency,HEK293,7.31 µM (active)
same,Potency,NIH3T3,9.2 µM (active)
same,Potency,C33A,inactive
same,Potency,Es-2,inactive
same,Potency,OV90,inactive
O=C1Nc2nc(-c3c(O)cccc3OCC3CC3)cc([C@@H]3CCCNC3)c2CO1,max response,CRL-7250,-29.4%
same,Potency,HEK293,20.6 µM (active)
same,Potency,HeLa,inactive
same,Potency,JEG-3,inactive
Cn1ncc(Cl)c1-c1cc(C(=O)N[C@H](CN)Cc2ccc(F)c(F)c2)sc1Cl,max response,CRL-7250,-4.08%
same,Potency,HEK293,1.3 µM (active)
same,Potency,C33A,5.62 µM (active)
same,Potency,CAOV3,inactive
same,Potency,Es-2,inactive
same,Potency,HeLa,inactive
same,Potency,JEG-3,inactive
COC1CC(=O)C23C(=O)NC(Cc4c[nH]c5ccccc45)C2C(C)C2(C)OC2C3/C=C/CC(C)CC1O (stereo not drawn),Potency,CRL-7250,5.02 µM (active)
same,Potency,HEK293,7.09 µM (active)
same,Potency,C33A,inactive
same,Potency,CAOV3,inactive
same,Potency,Es-2,inactive
same,Potency,Hek293T,inactive
same,Potency,OV90,inactive
Fc1ccc2[nH]ccc2c1-c1nc(N2CCOCC2)c2sc(CN3CCN(CC4CC4)CC3)cc2n1,max response,CRL-7250,-20.6%
same,Potency,HEK293,18.4 µM (active)
same,Potency,Es-2,inactive
same,Potency,HeLa,inactive
same,Potency,JEG-3,20 µM (active)
COC(=O)CC1OC(C)C2=C(O)c3c(O)cccc3C(=O)C23OC13 (stereo not drawn),Potency,CRL-7250,4.04 µM (active)
same,Potency,HEK293,2.86 µM (active)
same,Potency,C33A,12.6 µM (active)
same,Potency,CAOV3,3.55 µM (active)
same,Potency,Es-2,10 µM (active)
same,Potency,Hek293T,10 µM (active)
same,Potency,OV90,10 µM (active)
C=CC(=O)Nc1cccc(Nc2nc(Nc3ccc(OCCOC)cc3)ncc2F)c1,Potency,CRL-7250,5.17 µM (active)
same,Potency,HEK293,8.2 µM (active)
same,Potency,NIH3T3,5.8 µM (active)
same,Potency,HeLa,11.2 µM (active)
same,Potency,JEG-3,inactive
C[C@H](Nc1ncnc2nc[nH]c12)c1cc2cccc(Cl)c2c(=O)n1-c1ccccc1,max response,CRL-7250,-26.4%
same,max response,HEK293,-90.1%
same,Potency,NIH3T3,4.61 µM (active)
same,Potency,CAOV3,inactive
same,Potency,Es-2,inactive
same,Potency,HeLa,inactive
same,Potency,JEG-3,inactive
same,Potency,OV90,inactive
C=C1C(=O)O[C@@H]2C(OC(=O)/C(C)=C\C)/C(C)=C\C(=O)/C=C(\C)C[C@H](O)[C@@H]12 (stereo partly drawn),Potency,CRL-7250,10.1 µM (active)
same,Potency,HEK293,2.55 µM (active)
same,Potency,NIH3T3,9.04 µM (active)
same,Potency,HeLa,inactive
same,Potency,Hek293T,11.2 µM (active)
same,Potency,OV90,inactive
Cc1nc(C#Cc2ccnc(Cl)c2)c(C)n1-c1ccc(F)cc1,Potency,CRL-7250,18.4 µM (active)
same,Potency,HEK293,7.31 µM (active)
same,max response,NIH3T3,-10.7%
same,Potency,CAOV3,inactive
same,Potency,CASKI,inactive
same,Potency,Es-2,inactive
same,Potency,HeLa,inactive
same,Potency,JEG-3,inactive
same,Potency,OV90,inactive
